Compounds with a hit are over-represented: about 18% of the library has one in this group of screens.
HepG2 tox: kills HepG2 cells in TGF-b inhibitor counter-screen; AID 588856; Potency, µM (series often up to 46.1 µM), without a hit: at the top dose activity change, negative = cytotoxicity, most hits filed as cytotoxic; 410,000 tested, 0.76% active; HepG2 CAGA-GFP viability, ATP luminescence, 18 h; note: potency is the fitted concentration of half-maximal effect
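HepG2 CAGA-GFP cells (1000/well, DMEM with 1% FBS) received compound, then TGF-beta at 500 pg/mL final, and were incubated 18 hours at 37 degrees C. Viability was read by CellTiter-Glo luminescence. Media-only wells were set as complete cell-killing and DMSO as no toxicity.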
TDP1 cell CPT: DT40-hTDP1 cell growth loss with CPT. chicken DT40 Tdp1-/-;hTDP1 cells + 20 nM CPT, ATP luminescence, 48 h. Potency, µM (titrated, usually from 46.2 µM), for the others: at the top dose activity change, negative = growth inhibition, actives largely listed as inhibitors. AID 686979. 420,000 tested, 12% active; note: potency is the fitted concentration of half-maximal effect; % is set by controls: 0 for no effect and ±100 for the full control effect; nearly all actives have a fitted effect of over 55% in size
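Chicken DT40 Tdp1-/- cells complemented with human TDP1, 400 cells/well, exposed to compounds plus 20 nM camptothecin for at least 48 h at 37 C; viability read as ATP content by CellTiter-Glo luminescence.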
TGFb SMAD3 inh: inhibitors of TGF-b signaling; Potency, µM (highest dose often 46.1 µM), for inactives: at the top dose activity, negative = inhibition, actives largely listed as inhibitors; 410,000 tested, 1.2% active; AID 588855; HepG2 CAGA-GFP TGF-b/SMAD3 reporter, GFP fluorescence, 18 h; TGF-beta stimulated, 500 pg/mL final; note: potency is the fitted concentration of half-maximal effect; % is set by controls: 0 for no effect and ±100 for the full control effect; nearly all actives have a fitted effect of over 65% in size
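First, reporter cells (HEPG2 CAGA-GFP) rested 2 h at 37 degrees C. Next, compounds were pinned in and TGF-beta added to 500 pg/mL final. After 18 h, GFP was imaged per cell and summed per well.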
IL1B secr inh: blocks inflammasome-driven IL-1 beta release; THP-1 LPS/ATP IL-1B secretion, AlphaLISA, 16 h; hits give low values; activity change, % at 57.5 µM; 360,000 tested, 4.7% active; AID 743279; in the data active = activity change below about -50%; inconclusive = mostly about -30% to -49%; note: % is set by controls: 0 for no effect and ±100 for the full control effect
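THP-1 cells pretreated 1 hr with compounds (up to 57.5 uM final), then stimulated with LPS (250 ng/mL final) plus ATP (1.25 mM final); secreted IL-1B measured by AlphaLISA after 16 hr, decreased signal indicating inhibition.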
TDP1 cell noCPT: qHTS for Inhibitors of human tyrosyl-DNA phosphodiesterase 1 (TDP1): qHTS in cells in absence of CPT. DT40 Tdp1-/- hTDP1 cells, no CPT, ATP luminescence, 48 h. Potency, µM (top dose mostly 46.2 µM), without a hit: at the highest dose activity change, negative = growth inhibition, actives largely listed as inhibitors. 420,000 tested, 15% active. AID 686978, 2013; note: potency is the fitted concentration of half-maximal effect; % is set by controls: 0 for no effect and ±100 for the full control effect; nearly all actives have a fitted effect of over 55% in size
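Luminescent ATP content (CellTiter-Glo) served as the growth readout. Knockout chicken DT40 cells expressing human TDP1 were exposed to compounds without camptothecin for a minimum 48 hr at 37 °C.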
TDP1 inh: blocks human tyrosyl-DNA phosphodiesterase 1 | Q9NUW8 | recombinant TDP1, AlphaScreen DNA substrate cleavage | Potency, µM (series often up to 130 µM), inactives show at the top dose activity change, negative = inhibition, actives largely listed as inhibitors | 350,000 tested, 0.28% active | AID 485290; note: potency is the fitted concentration of half-maximal effect; % is set by controls: 0 for no effect and ±100 for the full control effect; nearly all actives have a fitted effect of over 40% in size
Target sequence (Q9NUW8 whole entry, looked up): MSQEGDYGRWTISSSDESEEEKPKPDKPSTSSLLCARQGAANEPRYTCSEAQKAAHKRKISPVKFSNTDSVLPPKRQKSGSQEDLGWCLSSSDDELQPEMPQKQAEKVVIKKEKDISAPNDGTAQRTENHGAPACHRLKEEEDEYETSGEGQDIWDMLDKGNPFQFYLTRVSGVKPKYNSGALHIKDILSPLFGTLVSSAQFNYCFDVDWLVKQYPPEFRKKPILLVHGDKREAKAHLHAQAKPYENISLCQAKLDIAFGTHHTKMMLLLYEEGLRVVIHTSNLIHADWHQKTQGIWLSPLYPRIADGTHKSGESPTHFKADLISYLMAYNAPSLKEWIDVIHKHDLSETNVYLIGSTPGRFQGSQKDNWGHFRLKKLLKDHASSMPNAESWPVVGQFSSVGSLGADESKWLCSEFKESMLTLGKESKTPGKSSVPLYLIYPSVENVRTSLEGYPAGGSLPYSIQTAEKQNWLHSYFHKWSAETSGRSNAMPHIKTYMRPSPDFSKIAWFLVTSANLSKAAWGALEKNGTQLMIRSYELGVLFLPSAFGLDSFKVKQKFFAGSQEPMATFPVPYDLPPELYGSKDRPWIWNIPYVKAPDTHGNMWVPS
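E. coli-derived human Tdp1, 1 nM final. Cpd preinc 15 min RT; substrate 15 nM final, 5 min RT; AS bead mix 10 ug/ml final, 10 min RT. Signal loss = tyrosine-FITC cleavage. No-enzyme wells = max signal.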
Numbers without * were called inactive; u = inconclusive; x = no result shown; ! = not confirmed by another sample; [ ] = remark or other dose. Unless noted, calls come from the whole dose curve; as a rule, active = well fitted curve in the direction sought with a large enough effect; inconclusive = small, poorly fitted or top-dose-only effect, or another doubt; inactive = no such curve, though single readings can be large; an effect the other way counts as inactive or inconclusive.

SMILES	HepG2 tox	TDP1 cell CPT	TGFb SMAD3 inh	IL1B secr inh	TDP1 cell noCPT	TDP1 inh
Cc1cccc(CS(=O)(=O)c2ncc(Cl)c(C(=O)Nc3nnc(C(C)C)s3)n2)c1	11µM*!	4.6µM*	11µM*	-102*	13µM*	5%
O=C(Nc1ccccc1)C(c1ccccc1)c1ccccc1	-4%	-2%	0%	-11	-27%	x
Cc1cc(C2=CC(=O)C[C@H](c3ccc(F)cc3)C2)ccc1F	-39%	u	u	-11	u	x
CS(=O)(=O)N1CCc2cc(C(=O)Nc3ccc(Cl)c(C(F)(F)F)c3)ccc21	-32%	18µM*	u	x	8.2µM*	2%
O=C(NCc1ccco1)C(=O)c1cn(CC(=O)N2CCCC2)c2ccccc12	1%	21%	-3%	0	3%	3%
COc1ccc(N2CCN(C(=O)c3ccc(F)cc3)CC2)c([N+](=O)[O-])c1	-2%	-13%	u	-21	21µM*	5%
O=C(C[n+]1cc(-c2ccc(Br)cc2)n2c1CCCCC2)c1ccccc1	-12%	u	5%	-56*	16µM*	5%
CC(=O)c1cccc(NC(=O)c2ccc(S(=O)(=O)N3CCCCC3)cc2)c1	-7%	23µM*	5%	-26	18µM*	2%
COC(=O)C1=C(C)N(Cc2ccccc2)C(=NCc2ccc3c(c2)OCO3)N[C@H]1c1ccccc1	-55%	u	u	-57*	18µM*	1%
COc1ccc2c(c1)c(CC(=O)Nc1cccc(S(N)(=O)=O)c1)c(C)n2C(=O)c1ccc(Cl)cc1	-43%	u	16µM*	-15	u	x
Cc1[nH]c2ccccc2c1C(c1ccccn1)N1CCC(C(N)=O)CC1 (centres undefined)	-59%	21µM*	-22%	-17	18µM*	8%
CC(C)CN1CC(COCc2ccccc2)Oc2ccccc2S1(=O)=O (centres undefined)	-14%	21µM*	u	-17	u	-4%[56.1 µM]
Cc1ccc(C2(c3ccccc3)NC(=O)N(CC(=O)NC3CCCCC3)C2=O)cc1C (centres undefined)	0%	u	-2%	-20	18µM*	-8%
CN(Cc1ccccc1F)C(=O)c1ccccc1Sc1ccccc1C#N	0%	u	-3%	-66*	u	4%
COC(=O)c1cc(NC(=O)CN(c2ccccc2)S(=O)(=O)N(C)C)ccc1Cl	-26%	u	-15%	x	23µM*	-3%
O=C(/C=C/c1cccs1)c1cc(Br)ccc1OC(=O)N1CCOCC1	11µM*	u	-4%	-98*	u	8%
CC(C)NC(=O)c1cn(C2CCC(NC(=O)C(C)(C)C)CC2)nn1 (centres undefined)	x	14%[9.04 µM]	x	x	-12%	x
Cc1cc2oc(C(=O)Nc3c(C)n(C)n(-c4ccccc4)c3=O)cc(=O)c2cc1C	8%	1%	21%	x	-19%	6%
CS(=O)(=O)N1CCN(c2ccccc2NC(=O)CSc2ccc(Cl)cc2)CC1	-14%	u	-29%	-28	u	7%
COc1ccc(-c2c(-c3cc(OC)cc(OC)c3)n(C)c3ccc(-c4ccc(S(N)(=O)=O)cc4)cc23)cc1	-23%	10µM*	-30%	-54*	4.1µM*	3%
Cc1cc(C)cc(NC(=O)CCCc2nnc3n(CC(C)C)c(=O)c4sccc4n23)c1	1%	u	-4%	x	u	8%
COc1ccc(C(OC(=O)c2ccco2)C(=O)NC(C)(C)C)cc1OC (centres undefined)	-8%	-10%	29%	7	-10%	x
Cc1ccc(NC(=O)CCC(=O)NN=Cc2ccc(C)o2)c(C)c1	4%	3%	u	5	-6%	x
Cc1ccc(C(=O)OCC(=O)Nc2ccccc2C(F)(F)F)cc1S(=O)(=O)N1CCCCC1	-19%	u	1%	-13	u	-9%
CCC(=O)Nc1nnc(S(=O)(=O)N2c3ccccc3CC2C)s1 (centres undefined)	-24%	12%	13%	-27	-16%	8%
CN(C)c1ccc(-c2cncnc2-n2ccnc2)cc1	x	u	x	x	-23%	x
CC(C)(C)OC(=O)CNC(=O)c1[nH]cnc1C(=O)NCCCCCNC(=O)OC(C)(C)C	-18%	23µM*	-24%	1	15µM*	x
Cn1cc(S(=O)(=O)N2CCCCCC2)cc1C(=O)N1CCN(c2ccc(Cl)cc2)CC1	2%	u	u	x	u	8%

Compound activity (PubChem)
